In the library only some 6.3% were active in any assay of this set; here they are far more common.
RORg inh – blocks mouse ROR gamma transcriptional activity | Potency, µM (series often up to 53.6 µM), inactives show top-dose activity change, negative = inhibition, most hits filed as inhibitors | Drosophila S2 Gal4-RORgamma UAS-luciferase reporter, 20 h | AID 2551 | actives 5.4% (n = 310,000); also: % is scaled to controls: 0 for no effect and ±100 for the full control effect; nearly all actives have a fitted effect of over 60% in size
Target sequence (P51450 whole entry, looked up, the tested form may be a part): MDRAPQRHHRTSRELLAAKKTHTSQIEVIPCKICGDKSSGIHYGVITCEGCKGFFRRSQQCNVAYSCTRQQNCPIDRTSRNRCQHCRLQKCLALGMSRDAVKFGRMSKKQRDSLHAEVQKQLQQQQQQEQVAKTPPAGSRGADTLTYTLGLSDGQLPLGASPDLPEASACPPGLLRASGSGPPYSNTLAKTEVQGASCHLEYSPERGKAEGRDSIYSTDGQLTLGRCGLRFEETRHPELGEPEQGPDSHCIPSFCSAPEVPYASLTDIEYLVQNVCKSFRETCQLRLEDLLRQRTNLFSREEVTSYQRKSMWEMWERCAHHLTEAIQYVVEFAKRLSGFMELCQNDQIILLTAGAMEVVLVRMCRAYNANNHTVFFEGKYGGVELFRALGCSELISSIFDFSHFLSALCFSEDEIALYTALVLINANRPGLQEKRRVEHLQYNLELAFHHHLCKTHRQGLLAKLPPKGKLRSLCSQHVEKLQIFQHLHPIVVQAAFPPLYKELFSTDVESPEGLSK
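Stable Schneider cell line, Gal4 DNA-binding domain fused to ROR gamma, UAS-luciferase. Cmpd 1 hr RT → CuSO4 700 uM final → 20 hr RT → luciferase reagent 10 min → luminescence.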
ATXN2 expr inh – inhibitors of ATXN2 expression | HEK-293 ATXN2-luciferase reporter, luminescence, 24 h | Potency, µM (doses to about 57 µM), for inactives: top-dose activity change, negative = inhibition, actives largely listed as inhibitors | actives 0.72% (n = 360,000) | AID 1745845; also: % is scaled to controls: 0 for no effect and ±100 for the full control effect; nearly all actives have a fitted effect of over 55% in size
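ATXN2-luciferase reporter cells (luciferase flanked by upstream and downstream ATXN2 gene portions) were treated 24 h at 37 °C with compounds at up to 57 uM. SteadyGlo luminescence gave expression; GF-AFC fluorescence gave viability.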
HepG2 viability – counter-screen for TGF-b inhibitors: cytotoxicity in HepG2 cells | HepG2 CAGA-GFP viability, ATP luminescence, 18 h | Potency, µM (doses to about 46.1 µM), for the others: at the top dose activity change, negative = cytotoxicity, usual class: cytotoxic | actives 0.76% (n = 410,000) | AID 588856
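HepG2 CAGA-GFP cells (1000/well, DMEM with 1% FBS) received compound, then TGF-beta at 500 pg/mL final, and were incubated 18 hours at 37 degrees C. Viability was read by CellTiter-Glo luminescence. Media-only wells were set as complete cell-killing and DMSO as no toxicity.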
TGFb SMAD3 inh – inhibitors of TGF-b signaling | HepG2 CAGA-GFP TGF-b/SMAD3 reporter, GFP fluorescence, 18 h; TGF-beta stimulated, 500 pg/mL final | Potency, µM (titrated, usually from 46.1 µM), for the others: at the highest dose activity, negative = inhibition, most hits filed as inhibitors | actives 1.2% (n = 410,000); also: % is scaled to controls: 0 for no effect and ±100 for the full control effect; nearly all actives have a fitted effect of over 65% in size
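HEPG2 CAGA-GFP, 1000 cells/well; 2 h settle, 37 C; cpd via pin tool; TGF-b 500 pg/mL final; 18 h, 37 C; GFP imaging ex488/em500-530; %Activity normalised to -TGF-b and +DMSO controls; CRC fit, curve class.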
S2 tox – cell viability loss in ATXN counter-screen; Potency, µM (highest dose often 56.7 µM), hits mostly cytotoxic; actives 0.49% (n = 400,000); AID 651635; S2 cells (HEK-293 line with an ATXN2-luciferase reporter) viability, CellTiter-Fluor protease fluorescence, 24 h; also: nearly all actives have a fitted effect of over 40% in size
VP16 counter – counter-screen for ROR gamma inhibitors: Gal4-VP16 reporter; Potency, µM (doses to about 53.6 µM), inactives show top-dose activity, negative = inhibition, most hits filed as inhibitors; actives 3.5% (n = 310,000); Drosophila S2 Gal4-VP16 UAS-luciferase, luminescence, 20 h;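 also: Gal4-VP16 expression switched on by copper sulfate through the metallothionein promoter; % is scaled to controls: 0 for no effect and ±100 for the full control effect; nearly all actives have a fitted effect of over 50% in size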
Active calls of the source: *; i = inactive; ? = inconclusive; · = no result shown; [ ] = dose if it differs, or a comment. Calls follow the shape of the dose curve; as a rule, active = well fitted curve in the direction sought with a large enough effect; inconclusive = small, poorly fitted or top-dose-only effect, or another doubt; inactive = no such curve, though single readings can be large; an effect the other way counts as inactive or inconclusive. Potency is read from the fitted curve at half-maximal effect.

SMILES | RORg inh | ATXN2 expr inh | HepG2 viability | TGFb SMAD3 inh | S2 tox | VP16 counter
COc1ccc(NC(=O)N(C)C[C@H]2Oc3c(NC(=O)NC4CCCCC4)cccc3C(=O)N([C@H](C)CO)C[C@@H]2C)cc1 | · | 3% | 13% | 6% | i | ·
C=CCn1c(-c2cccn(Cc3ccc(Cl)cc3Cl)c2=O)n[nH]c1=S | 2.5µM* | -7% | -8% | 1% | i | 10µM*
CCn1c(COc2ccc(C)cc2)nc2ccccc21 | 8.9µM* | 33% | 5% | 1% | i | ?
OC(c1ccc(F)cc1)c1nc(-c2ccccc2)cs1 (stereo not drawn) | · | 51% | -35% | -4% | i | ·
O=C(/C=C/c1ccccc1)CC(=O)c1ccccc1O | ? | · | -32% | -14% | i | 11µM*
COc1cccc(CNC(=O)Cc2ccc(NC(=O)N3CCCCc4ccccc43)cc2)c1OC | · | 9% | -9% | 9% | i | ·
CCc1ccc(Nc2cc(C)nc3nc(Cc4ccc(Cl)cc4)nn23)cc1 | · | ? | -77% | 13µM* | ? | ·
Cc1ccc(/C=C/C(=O)c2ccccc(=O)c2O)c(C)c1 | 7.1µM* | ? | -58% | 13µM* | ? | ?
Cc1ncoc1C(=O)N1CCCC(C(=O)c2cccc3ccccc23)C1 (stereo not drawn) | 30% | · | -4% | 2% | i | 16%
O=C(Nc1nc2c(cc3c4c(cccc42)CC3)s1)c1ccccc1Cl | 5µM* | 26% | 7% | 3% | i | -26%
O=C(CCN1C(=O)/C(=C\c2ccccc2)SC1=S)N1CCCCC1 | 20% | ? | -5% | -12% | ? | -6%
CCOC(=O)Cn1c(=O)oc2cc(S(=O)(=O)N3CCN(c4cccc(C)c4C)CC3)ccc21 | · | -8% | -11% | -26% | i | ·
CC(=O)c1ccc(NC(=O)CCc2c(C)nc3cc(-c4ccc(Cl)cc4)nn3c2C)cc1 | · | -31% | -4% | -7% | i | ·
COc1ccc(-c2[nH]c3c(c2-c2c(-n4cccc4)n(C)c(=O)[nH]c2=O)c(=O)[nH]c(=O)n3C)cc1F | · | · | -7% | -15% | · | ·
O=C(N/N=C/c1ccc([N+](=O)[O-])o1)C(O)c1ccccc1 (stereo not drawn) | 3% | ? | -146% | ? | ? | -27%
CC(C)Cc1cc(CN2CCCC(CO)(Cc3cccc(Cl)c3)C2)[nH]n1 (stereo not drawn) | -32% | ? | -59% | ? | ? | 5%
COc1ccc(-c2n[nH]c(=S)n2-c2ccccc2C)cc1 | 5.6µM* | -11% | -1% | -8% | i | 6.3µM*
CC(=O)Oc1ccc(C(=O)COC(=O)CNC(=O)COc2ccccc2C)cc1 | · | · | -2% | 8% | · | ·
CC1Cc2[nH]c(=S)[nH]c(=O)c2C(c2ccc(F)cc2)O1 (stereo not drawn) | · | 1% | · | · | i | ·
O=C(/C=C/c1c(Cl)cccc1Cl)n1cccn1 | ? | -8% | -24% | ? | i | 11µM*
Cc1ccc(NC(=O)C(C)Sc2nc(-c3ccccc3)c(C#N)c(=O)[nH]2)c(C)c1 (stereo not drawn) | · | 7% | -9% | 0% | i | ·
O=C(N/N=C/c1cn(-c2ccccc2)nc1-c1cc2ccccc2o1)c1ccncc1 | 2.8µM* | 16% | -18% | -24% | i | 4.5µM*
C=CCOC(=O)N[C@H](C[N+](=O)[O-])c1ccccc1 | 11% | · | · | · | · | 6%
CN(C)C(CNC(=O)c1cccc(S(=O)(=O)Nc2ccc(SC(F)F)cc2)c1)c1ccccc1 (stereo not drawn) | · | 6% | -22% | 4% | i | ·
Cc1ccccc1-n1c(-c2cccnc2)n[nH]c1=S | ? | 4% | 4% | -15% | i | 15%
SMILES | RORg inh | ATXN2 expr inh | HepG2 viability | TGFb SMAD3 inh | S2 tox | VP16 counter
CCn1c(=O)c(C(=O)NCc2ccccc2)c(O)c2ccccc21 | ? | -26% | -7% | -8% | i | 16µM*
Cc1sc(NC(=O)c2ccccc2)c(C(c2ccc(Cl)cc2)N2CCN(CCO)CC2)c1C (stereo not drawn) | ? | ? | -108% | ? | · | 22µM*
CCNC(=S)N/N=C/c1c(C)nn(-c2cccc(Cl)c2)c1Cl | 1.4µM* | -24% | -4% | -21% | ? | 3.5µM*
c1ccc2sc(N3CCCCC3)nc2c1 | · | 48% | -21% | 8% | i | ·
Cc1ccnc(NS(=O)(=O)c2ccc(NC(=O)Nc3ccc(S(=O)(=O)Nc4nccc(C)n4)cc3)cc2)n1 | · | -9% | · | · | · | ·
CCc1ccc2oc(-c3ccc(OC)cc3)cc(=Nc3cccc(C(=O)O)c3)c2c1 | ? | 89% | -17% | -4% | · | 11µM*
CC1=C/C(=N\OS(=O)(=O)c2ccccc2)C(C(C)C)=CC1=O | 2.8µM* | ? | -97% | ? | · | 0.79µM*
COc1ccc(/C=N/NC(=O)c2ccc(O)cc2O)cc1CSc1ccccn1 | 0.089µM* | 5% | -2% | ? | i | 2µM*
COc1cccc(-n2c(SC)nnc2C2CCN(Cc3nc4ccccc4s3)CC2)c1 | · | · | · | · | i | ·
Cc1ccccc1Cn1c(O)c(N=NC(=S)Nc2ccccc2F)c2ccccc21 | 2.5µM* | · | 5% | 8% | ? | ?
COCCn1c(COc2ccc(C)cc2)nc2ccccc21 | 11µM* | 44% | -18% | ? | i | -16%
Cc1ccc(C)c2sc(N3CCN(C(=O)C(C)(C)C)CC3)nc12 | · | -6% | -19% | -25% | i | ·
C#Cc1ccc(-c2ccccc2F)cc1 | · | 6% | · | · | i | ·
C=C1C(=O)[C@]23C[C@H]1CCC2[C@]1(C)C(=O)CC[C@@](C)(C(=O)O)C1C[C@@H]3O (stereo partly drawn) | · | 8.9µM* | -87% | ? | 13µM* | ·
O=C(CSc1ccc(-c2ccccn2)nn1)c1ccc([N+](=O)[O-])cc1 | 4.5µM* | -21% | -6% | 6% | i | ?
C[C@@H]1CN([C@H](C)CO)C(=O)c2cccc(NC(=O)NC3CCCCC3)c2O[C@@H]1CN(C)C(=O)Nc1ccc(C(F)(F)F)cc1 | · | ? | 18µM* | ? | 22µM* | ·
O=C(NCC(c1cccnc1)N1CCc2ccccc2C1)C(=O)Nc1ccccc1F (stereo not drawn) | · | · | -36% | -27% | · | ·
Cc1ccc(CNC(=O)c2cc(=O)c3cc(C)cc(C)c3o2)cc1 | · | -1% | -6% | -17% | i | ·
O=C(CN(c1ccc(Cl)cc1)S(=O)(=O)c1ccc(Cl)c([N+](=O)[O-])c1)NCCc1ccccc1 | -1% | ? | 0% | -18% | ? | -8%
Cc1ccc2sc(NNC(=O)C3=COCCO3)nc2c1C | 5.6µM* | 10% | -20% | -14% | i | ?

Screening results (PubChem BioAssay)
